Experimental findings from the OligoGym collection are described below.
Note: reference of the scale not given here.

For one experiment, the target named is DNAJC13. The experiment is described as follows: pooled miR-30 sensor sort-seq; sequence = guide strand. The conditions noted are these: shRNA.
As to TTGTTGTGTAGAAACATGCCAG, the sensor-assay potency score (higher = more potent) was -0.232.
On to TTAAGGAAGAGAATCAACCTAT, for which the sensor-assay potency score (higher = more potent) was -0.138.
Still for that read-out and setting: the same measure for TTTTCTACTTCTTTCTTCCAGG: -0.404; for TAGACCAACAGTATCTGCTCGC: 0.515.
With TTCAATTACATTGCTTTGCAGT, the sensor-assay potency score (higher = more potent) is -0.243.
With TATCTTTCAGTTCTTCTCGTGT, the sensor-assay potency score (higher = more potent) is -0.0145.
TATCTTGTCCTTTTGTCTCTTC registered a sensor-assay potency score (higher = more potent) of 0.492.
On the same count and under the same terms, next, TTGAATTGCAGAACATATCCAG: 0.63.
Sequence TACTAATTCACTCTGCTCCTTC registered a sensor-assay potency score (higher = more potent) of 0.364.
Same read-out and setting: next, TTGATTATTTTTGTACTCGATG: -0.943; TTGTGCTACTAATTCACTCTGC: 0.635.

Another experiment deals with DNAJC19. The experiment is described as above. To be noted: shRNA.
Regarding TTTATTAGTGTATAAATTCTAA, the sensor-assay potency score (higher = more potent) is -0.615.
Still for that read-out and setting: the same measure for TTCGTCGATGAGCATCTCTTAT: -1.36; for TTAAAAGCATAATTCGTCGATG: -0.449; for TTCACTTTTAAATACAAGGTTC: -0.645.
The same measure, in the same setting: the same measure for TTTTTTAAAATTGTAGCTCTGA: 0.364; for TAAAATTGTAGCTCTGAGGCAT: 0.463.
On the same count and under the same terms, next, ATGAACAATATTTCTATTCAGA: -0.967; TAAATCTTTAGCTTCATTGATT: -0.54; TTCAGTTTTGCTAACAGGGTTT: -0.256.
In turn, TTGATATTGAGAACATTTCAGT showed a sensor-assay potency score (higher = more potent) of -0.702.
The same measure, in the same setting: the same measure for TAAACAAGAAAATTATACCAAG: -1.18; for TTTAAAAGCATAATTCGTCGAT: 0.123.

A further experiment concerns the target DNAJC4. The experiment is described as above. To be noted: shRNA.
On to TTGTCGCTCCTGCTGAAGGATG, for which the sensor-assay potency score (higher = more potent) is -1.56.
TTGGGGGACTACCTGAGCGGAG had a sensor-assay potency score (higher = more potent) of -1.16.
Same read-out and setting: the same measure for TTCATCCATGAAGTTAAGGTGC: -0.818.
Still for that read-out and setting: next, TAGCCGTTGTCGCTCCTGCTGA: -1.23; TTAACTTCCTCAGTGCTGGCAC: 0.72; TGCATCTGCTTCACCTTCCTGA: -0.639.
On the same count and under the same terms, next, TTTGGTGGGCAGACTTGTCATG: -0.548; TTGTTTGTGTTGCTGCTGCCTC: -0.896.
With TAGAAGGCTGTGATGATCCGAT, the sensor-assay potency score (higher = more potent) came to 0.303.
The sequence TTGTCATGGACTGTGGTTCGTG registered a sensor-assay potency score (higher = more potent) of -0.505.
As for TTTGGGGGACTACCTGAGCGGA, the sensor-assay potency score (higher = more potent) was -1.85.
TCGCTCAGCTCCACAAAGCGGC: the sensor-assay potency score (higher = more potent) was -1.13.

For a further experiment, the target named is DNAJC8. Described as above. To be noted: shRNA.
Turning to TTTTTCGAAGTTAGAACCGAGT, the sensor-assay potency score (higher = more potent) is -0.8.
The same measure, in the same setting: next, TTTCTTCATCTGTAACTTCAGG: -0.78.
The same measure, in the same setting: next, TTTCACAGTGTGTTCCACGTAT: 0.15; TTGGCTTGGAAGTTTCGCCAGC: -0.414; TTGAGCTTCAATCTCTTCTTCC: 0.0915.
